Only some compounds are listed: those with a hit (about 3.9% of all), similar ones and a draw of the others.
Bead autofluor – flagged as autofluorescent in microsphere protease counterscreen; 360,000 compounds, 3.1% hits; fluorescence intensity (concentration not given with the values); compound autofluorescence counterscreen, microsphere flow cytometry; active compounds read high; in the data active = fluorescence intensity above about 16000; inconclusive = no clear call, values can overlap the other calls
Anthrax LF inh2 – anthrax lethal factor protease inhibition | multiplex microsphere protease cleavage assay, LF | inhibition, % at 10 µM | 360,000 compounds, 0.12% hits | AID 588501
Target sequence (P15917 whole entry, looked up): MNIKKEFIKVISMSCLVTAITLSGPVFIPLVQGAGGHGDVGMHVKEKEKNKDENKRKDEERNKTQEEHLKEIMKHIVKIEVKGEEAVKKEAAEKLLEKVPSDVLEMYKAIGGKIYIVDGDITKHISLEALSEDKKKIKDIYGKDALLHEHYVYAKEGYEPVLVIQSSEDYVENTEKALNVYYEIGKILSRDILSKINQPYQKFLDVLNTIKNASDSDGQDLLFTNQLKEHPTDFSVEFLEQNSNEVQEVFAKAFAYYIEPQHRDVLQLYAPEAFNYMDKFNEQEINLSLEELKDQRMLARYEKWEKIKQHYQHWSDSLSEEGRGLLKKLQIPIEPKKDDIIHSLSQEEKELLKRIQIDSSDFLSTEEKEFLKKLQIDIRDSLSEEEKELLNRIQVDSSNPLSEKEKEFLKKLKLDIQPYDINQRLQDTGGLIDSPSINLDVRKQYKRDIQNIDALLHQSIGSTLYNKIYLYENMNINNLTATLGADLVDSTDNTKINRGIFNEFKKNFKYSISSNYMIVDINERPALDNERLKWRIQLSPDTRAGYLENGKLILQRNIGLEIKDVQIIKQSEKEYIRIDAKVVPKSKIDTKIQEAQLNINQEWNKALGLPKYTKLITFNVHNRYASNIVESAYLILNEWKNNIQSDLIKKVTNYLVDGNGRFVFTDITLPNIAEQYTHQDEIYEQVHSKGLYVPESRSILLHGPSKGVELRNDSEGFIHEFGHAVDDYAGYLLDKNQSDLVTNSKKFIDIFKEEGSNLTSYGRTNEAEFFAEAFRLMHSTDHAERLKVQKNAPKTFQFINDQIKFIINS
BoNT-A LC inh2 – BoNT A light chain protease inhibition | multiplex microsphere protease substrate cleavage, flow cytometry | inhibition, % at 10 µM | 360,000 compounds, 0.17% hits | AID 588499
BoNT F protease – inhibitors of Botulinum neurotoxin F light chain protease | inhibition, % at 10 µM | Multiplex microsphere protease cleavage assay, flow cytometry | 360,000 compounds, 0.22% hits; in the data active = inhibition above about 35%, passing the limit was not always enough; inconclusive = no clear call, values can overlap the other calls
CCHFV vOTU inh – CCHFV vOTU protease inhibition; 370,000 compounds, 0.55% hits; Pep-AMC fluorescence; AID 651958; inhibition, % at 11.5 µM; in the data active = inhibition above about 30%
3CLpro inhibitor – SARS-CoV 3CLpro protease inhibition | recombinant SARS-CoV 3CLpro, quenched FRET peptide cleavage | inhibition, % at 6 µM | 290,000 compounds, 0.14% hits | P0C6X7; in the data active = inhibition above about 12%
A number is an active result; 0 = inactive; ? = inconclusive; - = no result shown. Rule as the data show it, unless noted: active = inhibition above about 30%; inconclusive = no clear call, values can overlap the other calls; inactive = below that.

SMILES | Bead autofluor | Anthrax LF inh2 | BoNT-A LC inh2 | BoNT F protease | CCHFV vOTU inh | 3CLpro inhibitor
Cc1ccc(OCc2nc(-c3ccc(Cl)cc3)n[nH]2)cc1 | 19787 | 0 | 0 | 0 | 0 | 0
CCC(C)(C)n1nnnc1C(c1cc2cc3c(cc2[nH]c1=O)OCO3)N1CCCCC1 (centres undefined) | 0 | 0 | 0 | 0 | - | 0
Cc1c(C(N)=O)sc2ncn(CC(=O)N3CCC(C)CC3)c(=O)c12 | 22473 | 0 | 0 | 0 | 0 | 0
O=c1cc[nH]c2cccc(Cc3ccccc3)c12 | 24296 | 0 | 0 | 0 | 0 | 0
CCOc1c(Cl)cc(C(=O)Nc2ccccc2C(=O)O)cc1Cl | 19009 | 0 | ? | 0 | 0 | 0
CCN(C(=O)COC(=O)c1cc2c(s1)CCCC2)c1c(N)n(Cc2ccccc2)c(=O)[nH]c1=O | - | - | - | - | 0 | -
Cc1ccc(N(CC(=O)N2CCN(C3CCCCC3)CC2)S(=O)(=O)c2cccnc2)cc1 | 21207 | 0 | ? | 0 | 0 | 0
CC(C)(C)OC(=O)[C@H](Cc1ccccc1)NC(=O)c1nc[nH]c1C(=O)NCc1ccccc1 | 0 | 0 | 0 | 0 | 0 | 0
O=C/C(=C\Nc1ccccn1)c1nc2ccccc2o1 | 17474 | 0 | ? | 0 | 0 | 0
Clc1ccccc1Cn1nnc2c(NCCN3CCOCC3)ncnc21 | 0 | 0 | 0 | 0 | 0 | 0
COC(=O)[C@]12C[C@H](CC(=O)N3CCCCC3)C(=O)N(Cc3ccccc3)C1=C[C@H](COCc1ccccc1)O[C@@H]2C | - | - | - | - | 0 | -
CN(C)c1ccc(-c2nnn(CC(=O)Nc3ccccc3N3CCOCC3)n2)cc1 | 0 | 0 | 0 | 0 | 0 | 0
CCOC(=O)c1ccc(N/C=C/C(=O)c2ccc(OC)c(OC)c2)cc1 | 19087 | 0 | 0 | 0 | 0 | 0
CSc1ccccc1C(=O)NCc1ccc2c(c1)OCO2 | 20402 | 0 | 0 | 0 | 0 | 0
CCOc1ccc(C(=O)Nc2ccccc2-c2ccccc2)cc1Cl | 17980 | 0 | 0 | 0 | 0 | 0
COc1cc(/C=N/NC(=O)C(Cc2c[nH]c3ccccc23)NC(=O)OCC(C)C)cc([N+](=O)[O-])c1O (centres undefined) | 0 | 0 | 0 | 0 | 0 | 0
Cc1cccc(COC[C@H](CC(C)C)N2CCN(C(=O)c3ccc(C(F)(F)F)cc3)CCC2=O)c1 | 0 | 0 | 0 | 0 | 0 | -
O=C(O)CN1C(=O)/C(=C/C=C/c2ccccc2)SC1=S | 0 | 0 | 0 | 0 | 0 | 0
CC(NCc1ccc(Cl)cc1Cl)C(O)c1ccccc1 (centres undefined) | 0 | 0 | 0 | 0 | 0 | 0
O=C(Nc1cccc(OC(F)(F)F)c1)c1ccc(Br)o1 | 16998 | 0 | 0 | 0 | 0 | 0
O=c1[nH]c(CN2CCN(c3ccc([N+](=O)[O-])cc3)CC2)nc2ccsc12 | 0 | 0 | 0 | 0 | 0 | 0
C/C(=N\NC(=O)C1CCCC1)c1ccc(NC(=O)C(F)(F)F)cc1 | 0 | 0 | 0 | 0 | 0 | -
CNC(=S)NNC(=O)c1cccn(Cc2ccc(Cl)cc2Cl)c1=O | - | - | - | - | 0 | 0
COC(=O)C1CSc2[nH]c(=O)sc2C1c1ccccc1 (centres undefined) | 23079 | 0 | 0 | 0 | 0 | 0
Cc1ccc(C)c2[nH]c(=O)c(C(c3nnnn3Cc3ccccc3)N3CCc4ccccc4C3)cc12 (centres undefined) | 22367 | 0 | ? | 0 | 0 | 0
SMILES | Bead autofluor | Anthrax LF inh2 | BoNT-A LC inh2 | BoNT F protease | CCHFV vOTU inh | 3CLpro inhibitor
CCOC(=O)c1cnn(-c2ccccc2)c1NC(=O)c1ccc(C)cc1 | 23981 | 0 | 0 | 0 | 0 | 0
Cc1nc(NC(C)C(=O)O)c2nc(C)oc2n1 (centres undefined) | 21393 | 0 | 0 | 0 | 0 | 0
O=C(NCc1ccccc1)c1cc(C2CCCN(C(=O)c3ccc4c(c3)CCO4)C2)on1 (centres undefined) | 0 | 0 | 0 | 0 | 0 | -
Cc1c(C)c2cc(Cl)c(O)c(CN3CCCC(C)C3)c2oc1=O (centres undefined) | 22975 | 0 | 0 | 0 | 0 | 0
Cc1nc(SCC(=O)Nc2cccc(C(=O)O)c2)n[nH]1 | 0 | 0 | 0 | 0 | 0 | 0
COc1cc(OC)cc(C(=O)Nc2cccc(C(C)=O)c2)c1 | 22501 | 0 | 0 | 0 | 0 | 0
O=C(NCCN1CCN(C(=O)c2cccs2)CC1)c1cccs1 | 22034 | 0 | 0 | 0 | 0 | 0
Cc1sc(NC(=O)c2oc3ccccc3c2C)c(C#N)c1C | 0 | 0 | 0 | 0 | - | 0
O=C(NCCCN1CCOCC1)c1cccs1 | 19558 | 0 | ? | 0 | 0 | 0
Cc1c(C(=O)Nc2ccncc2)oc2c1C(=O)CC(C)(C)C2 | 19786 | 0 | ? | 0 | 0 | 0
O=C(NCc1ccc2c(c1)OCO2)C1CCN(c2ncccn2)CC1 | 21984 | 0 | ? | 0 | 0 | 0
C=CCn1c(CCNC(=O)c2cccs2)nnc1SCC(=O)Nc1cccc(Cl)c1C | 20193 | 0 | ? | 0 | 0 | 0
CCCCCCC1CC(=O)NC(=O)N1 (centres undefined) | 0 | 0 | ? | ? | 0 | 0

Compound activity as filed in PubChem.
